Reference: PubChem BioAssay (NCI)
This is part of a sample that, as a whole, favours compounds with a hit. Of some 83,000 tested, about 20% had one in any assay.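 The test compound was applied at a single concentration to cells in 96-well plates for 48 hours, and percent growth was recorded.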 Calls of active or inactive are those of the source. How the source made its calls: active means growth percent below 10; inactive means the rest.

Legend:
Experiment in all cases: NCI-60 one-dose screen, 48 h (100 = growth as untreated, 0 = no growth, -100 = all killed)
Settings in all cases: 10 µM unless noted
[1] = system: NCI-H23 lung
[2] = system: NCI-H226 lung
[3] = system: NCI-H322M lung
[4] = system: HOP-62 NSCLC
[5] = system: NCI-H460 lung
[6] = system: HOP-92 NSCLC
[7] = system: NCI-H522 lung
[8] = system: A549/ATCC NSCLC
[9] = system: 786-0 renal
[10] = system: DU-145 prostate
[11] = system: K-562 leukemia
[12] = system: MALME-3M melanoma
[13] = system: MDA-MB-231 breast
[14] = system: RXF 393 renal
[15] = system: SF-268 CNS
[16] = system: SF-295 CNS
[17] = system: SF-539 CNS
[18] = system: UACC-257 melanoma
[19] = system: M14 melanoma

Measured: growth

CCn1c(Sc2nnc(NC(=O)CCN3CCCC3)s2)nc2c1c(=O)n(C)c(=O)n2C
inactive: [1] 106% | [2] 103% | [3] 105% | [4] 103% | [5] 112% | [6] 107% | [7] 86.8% | [8] 99.3% | [9] 106% | [10] 104% | [11] 102% | [12] 107% | [13] 103% | [14] 110% | [15] 102% | [16] 107% | [17] 98.4% | [18] 102% | [19] 107%

CN(C)c1ccc(/C=C/c2c(F)cccc2F)cc1
inactive: [1] 83.9% | [2] 94.1% | [3] 92.7% | [4] 74.4% | [5] 107% | [6] 81% | [7] 76.4% | [8] 82.6% | [9] 105% | [10] 105% | [11] 115% | [12] 90.1% | [13] 110% | [14] 108% | [15] 93.7% | [16] 96.6% | [17] 98.3% | [18] 89% | [19] 93.2%

O=c1ccn(C2OC(F)(CO)C(O)C2F)c(=O)[nH]1 (configuration not stated)
inactive: [1] 100% | [2] 102% | [3] 113% | [4] 82.7% | [5] 107% | [6] 98.1% | [7] 75% | [8] 104% | [9] 96% | [10] 110% | [11] 112% | [12] 110% | [13] 114% | [14] 141% | [15] 100% | [16] 98.3% | [17] 100% | [18] 95.1% | [19] 95.3%

CCNCCNc1cc(-c2ccc(C#N)cc2)c(C#N)c2nc3ccccc3n12
inactive: [1] 47.5% | [2] 81.1% | [3] 33.6% | [4] 56.6% | [6] 63.3% | [7] 31.8% | [9] 28% | [10] 33.6% | [11] 23.9% | [12] 51.6% | [15] 35.1% | [18] 57.5%
active: [5] -28.1% | [8] 2.81% | [13] 6.63% | [14] -10.6% | [16] -64.6% | [17] -77.3% | [19] -6.91%

N#Cc1c(-c2ccccc2)nc(SCC2CO2)nc1N1CCOCC1 (configuration not stated)
active: [16] 9.14%
inactive: [1] 71.4% | [2] 75% | [3] 65.8% | [4] 54.3% | [5] 67.6% | [6] 18.3% | [7] 57.9% | [8] 83.8% | [9] 65.5% | [10] 87.5% | [11] 97.4% | [12] 25.7% | [13] 71.4% | [14] 31.5% | [15] 69.7% | [17] 85.6% | [18] 69.2% | [19] 84%

CCOC(=O)c1c(C)[nH]c(C(=O)CCC(=O)OC)c1C
inactive: [1] 98.3% | [2] 95.8% | [3] 98.5% | [4] 98.7% | [5] 110% | [6] 84.6% | [7] 72.5% | [8] 93.3% | [9] 92.9% | [10] 100% | [11] 102% | [12] 98.7% | [13] 115% | [14] 112% | [15] 98.3% | [16] 91.8% | [17] 100% | [18] 112% | [19] 97.5%

O=C(Oc1ccc[nH]c1=O)c1cc([N+](=O)[O-])cc([N+](=O)[O-])c1
inactive: [1] 114% | [2] 104% | [3] 98.6% | [4] 97.2% | [5] 111% | [6] 146% | [7] 116% | [8] 77.3% | [9] 101% | [10] 123% | [11] 87.1% | [12] 156% | [13] 114% | [14] 83.3% | [15] 116% | [16] 113% | [17] 99.3% | [18] 19.7% | [19] 101%

Cl.Fc1c[c-]c(-c2ccccn2)c(F)c1.[Pt].c1ccc(P(c2ccccc2)C([PH+](c2ccccc2)c2ccccc2)[PH+](c2ccccc2)c2ccccc2)cc1
active: [1] 5.53% | [5] 7.55% | [6] -12.9% | [12] -12.9% | [13] -16% | [16] 5.14% | [17] 9.54% | [18] 6.42%
inactive: [2] 12.5% | [3] 20.8% | [4] 25.9% | [7] 12% | [8] 15.4% | [9] 22.5% | [10] 26.1% | [11] 13.6% | [14] 13.3% | [15] 26.4% | [19] 18.7%
